This is an account of results in ChEMBL document CHEMBL3433997, “St. Jude Leishmania screening dataset” (2016).

The target in the test is Glucose transporter (Leishmania mexicana) (UniProt O61059). Kind of test: ST_JUDE_LEISH: Cytotoxicity at 2uM final concentration against transgenic Leishmania Mexicana promastigotes LmGT2 that are glucose transport deficient and complemented with the L. Mexicana glucose transporter 2. Activity is measured by DNA content using SYBR green in vitro. Type of test: functional.
With `CC(=O)c1c[nH]c(C(=O)Nc2ccc(-c3cn4ccccc4n3)cc2)c1`, the inhibition worked out at 10.2%.

As for `COc1ccc(-c2cnc(N)nc2N)cc1Cl`, the inhibition was found to be 2.06%. As to `CCN1CCN(C(=O)NC(C(=O)N(C)Cc2ccc(-c3ccc(C(F)(F)F)cc3)cc2)c2cccs2)C(=O)C1=O` (stereo not given), the inhibition was determined as 1.3%. For `O=C(NCc1ccc(C(=O)NCc2cccc3ccccc23)cc1)c1ccc(O)c(-c2ccc(Cl)c(Cl)c2)c1` the value was 0.96%.

In the case of `COc1cc(NCC(O)CNc2cc(Cl)nc3ccccc23)nc2ccccc12` (stereo not given), the inhibition worked out at 7%. As for `O=[N+]([O-])c1cccc(CNC2CCN(Cc3ccc(C(F)(F)F)cc3)CC2)c1`, the inhibition turned out to be 3.71%. Take `Cc1cccn2c(=O)c3cc(C(=O)NCCN4CCOCC4)c(=N)n(CCc4ccccc4)c3nc12`: the inhibition was determined as 0.41%. In the case of `CCCc1cc(N2CCC(N(CC)CC)C2)nc(Nc2ccc(OC)cc2)n1` (stereo not given), the inhibition was 1.91%. Regarding `FC(F)(F)c1ccc(CSc2ccc3nnc(-c4ccccn4)n3n2)cc1`, the inhibition was determined as 7.64%.

In the case of `CC(Sc1nc(-c2ccccc2)c(-c2ccccc2)o1)C(=O)NC1CC1` (stereo not given), the inhibition stood at 0.3%. As to `O=C(c1ccc(-c2ccc(Cl)cc2)o1)N1CCc2cc3nccc(N4CCN5CCC[C@H]5C4)c3cc21`, the inhibition stood at 0.64%. Regarding `CC(Sc1nnc(-c2cccs2)[nH]1)C(=O)c1c[nH]c2ccccc12` (stereo not given), the inhibition was 0.63%.

For the compound `O=C(Nc1ccc(OC2CCN(Cc3ccc(F)cc3)C2)c(Cl)c1)c1ccoc1` (stereo not given), the inhibition turned out to be 0.61%.

In the case of `COc1ccccc1CCNc1ncnc2c1[nH]c1ccc(F)cc12`, the inhibition turned out to be 10.1%. As to `CC(NC(=O)NC1CCC(CCN2CCCc3ccccc32)CC1)c1cccc2ccccc12` (stereo not given), the inhibition is -1.84%. Under `CCN(CC)CCN(Cc1ccc(-c2ccc(C(F)(F)F)cc2)cc1)C(=O)c1ccc(-c2ccc(NC(=O)OC)cc2C)cc1` stands 10.1%; under `FC(F)(F)c1ccc2[nH]c(-c3cccc(-c4cccc(CNCCc5ccncc5)c4)c3)nc2c1`, 5.06%; under `Cc1ccc(S(=O)(=O)N2CCN(C(=O)c3cc(-c4ccccc4)n[nH]3)CC2)cc1`, 2.37%. Take `COc1ccc(Cl)cc1N1CCN(CCCNC(=O)c2ccc(-c3nc4c(C)cccc4[nH]3)s2)CC1`: the inhibition was -1.08%. Regarding `CCCc1cc(Cc2cnc(N)nc2N)ccc1OCCCCCC(=O)OCC`, the inhibition is -2.01%. As for `O=C(/C=C/c1ccc(Cl)c(Cl)c1)NCCCCCN1CCCN(C(=O)Nc2ccc(Cl)c(Cl)c2)CC1`, the inhibition is -0.85%. Take `CCOc1c(Br)cc(Br)cc1CNCCCCNc1nc2ccccc2[nH]1`: the inhibition stood at 3.2%. For the compound `CC(C)(C)c1ccc(OCC(=O)NC2CCN(c3ccnc4cc(Cl)ccc34)C2)cc1` (stereo not given), the inhibition was -1.09%. Under `CCC(Cc1cnc2nc(N)nc(N)c2n1)c1ccc(C(=O)O)cc1` (stereo not given) stands 2.49%; under `CCCCCN1CCCC(NS(=O)(=O)c2cccc(C(=O)Nc3cccc(C(F)(F)F)c3)c2)C1` (stereo not given), -2.02%; under `O=C(NC(Cc1ccccc1)C(=O)O)c1cc(=O)c2ccccc2o1` (stereo not given), 0.99%. For the compound `O=C(/C=C/c1ccc(Cl)c(Cl)c1)NCCCCCCN1CCCN(C(=O)Nc2ccc(Cl)c(Cl)c2)CC1`, the inhibition is -2.06%. For `NS(=O)(=O)NCCCN1CCN(c2ccccc2)CC1`, the inhibition was found to be 1.5%. `CCC(CC)NCc1c(O)ccc2c(CNC(CC)CC)c(O)ccc12`: the inhibition was -1.57%.

Regarding `O=C(NCC1CCN(Cc2ccc3c(c2)OCCO3)C1)c1cc(-c2cccc(C(F)(F)F)c2)cs1` (stereo not given), the inhibition was determined as 2.27%.

Regarding `Cn1cc(CN2CCCC(COC(c3ccc(F)cc3)c3ccc(F)cc3)C2)cn1` (stereo not given), the inhibition turned out to be 1.84%.

As for `Cc1cc(N[C@@H](CC(C)C)C(=O)NCCOc2ccccc2)nc(NCC2CCCCC2)n1`, the inhibition was determined as 6.41%. Under `COc1ccc(CN(C)CCOc2ccc(NC(=O)c3cccc4c(=O)c5cc(SC)ccc5[nH]c34)cc2)cc1OC` stands 3.5%; under `COc1ccc(CCC(C)(C)NCC(O)c2cccc(C(F)(F)F)c2)cc1` (stereo not given), 5.12%. As for `Cc1ccc(Nc2nccc(Nc3ccc4c(c3)nc(Nc3cc(C(C)(C)C)on3)n4C)n2)cc1S(C)(=O)=O`, the inhibition was -1.41%. In the case of `COCCNCc1cccc(-c2ccc(CNC3CCN(Cc4ccccc4)CC3)cc2)c1`, the inhibition was found to be 4.63%. In the case of `CCCCOc1cc2ncc(C(=O)OCC)c(O)c2cc1OCCCC`, the inhibition is -3.15%. Under `COc1ccc(CCNC(=O)c2ccc(-n3cc(NC(=O)c4cccnc4)cn3)cc2)cc1OC` stands 3.79%; under `CCCN(CCCCNC(=O)c1ccc(-c2cccnc2)cc1)C1CCc2c(O)cccc2C1` (stereo not given), 3.11%. For `Cc1ccc(CN2CCN(Cc3cccc(NC(=O)c4cccs4)c3)CC2)cc1C` the value was 1.91%.

One may read the inhibition as the change of the read-out against control, counted positive when it falls.
